# Assay outcomes: PubChem, several laboratories
# Furin inhibitor = blocks human furin protease activity; P09958; purified furin, fluorogenic substrate cleavage; inhibition, % at 20 µM or 30 µM; 0.061% of 220,000 active; AID 463115; in the data active = inhibition above about 25%
# p-CIP stab down = compounds decreasing mouse p/CIP protein stability; Q05BA5; decrease of EGFP signal, % at 10 µM; 0.01% of 290,000 active; F442A p/CIP-EGFP cells, EGFP fluorescence, 16 h;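 active = EGFP signal decrease of at least 30% at 10 µM or well 3 SD below plate mean, unless failing retest; inactive = the rest, including hits failing retest or dose response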
# Tb hexokinase = blocks Trypanosoma brucei hexokinase 1 activity; inhibition, % at 10 µM; AID 1430; 0.11% of 220,000 active; recombinant TbHK1, G6PDH-coupled NADH A340;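 active = inhibition of 50% or more in the single-dose primary screen; inactive = inhibition below 50%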
# p97 inhibitor = blocks human p97 ATPase activity; P55072; recombinant p97 ATPase, Kinase-Glo ATP luminescence, 3 h; inhibition, % at 8 µM; 0.42% of 220,000 active; in the data active = inhibition above about 15%;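 also: 0% = DMSO vehicle and 100% = wells lacking enzyme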
# Target sequence (P55072 whole entry, looked up): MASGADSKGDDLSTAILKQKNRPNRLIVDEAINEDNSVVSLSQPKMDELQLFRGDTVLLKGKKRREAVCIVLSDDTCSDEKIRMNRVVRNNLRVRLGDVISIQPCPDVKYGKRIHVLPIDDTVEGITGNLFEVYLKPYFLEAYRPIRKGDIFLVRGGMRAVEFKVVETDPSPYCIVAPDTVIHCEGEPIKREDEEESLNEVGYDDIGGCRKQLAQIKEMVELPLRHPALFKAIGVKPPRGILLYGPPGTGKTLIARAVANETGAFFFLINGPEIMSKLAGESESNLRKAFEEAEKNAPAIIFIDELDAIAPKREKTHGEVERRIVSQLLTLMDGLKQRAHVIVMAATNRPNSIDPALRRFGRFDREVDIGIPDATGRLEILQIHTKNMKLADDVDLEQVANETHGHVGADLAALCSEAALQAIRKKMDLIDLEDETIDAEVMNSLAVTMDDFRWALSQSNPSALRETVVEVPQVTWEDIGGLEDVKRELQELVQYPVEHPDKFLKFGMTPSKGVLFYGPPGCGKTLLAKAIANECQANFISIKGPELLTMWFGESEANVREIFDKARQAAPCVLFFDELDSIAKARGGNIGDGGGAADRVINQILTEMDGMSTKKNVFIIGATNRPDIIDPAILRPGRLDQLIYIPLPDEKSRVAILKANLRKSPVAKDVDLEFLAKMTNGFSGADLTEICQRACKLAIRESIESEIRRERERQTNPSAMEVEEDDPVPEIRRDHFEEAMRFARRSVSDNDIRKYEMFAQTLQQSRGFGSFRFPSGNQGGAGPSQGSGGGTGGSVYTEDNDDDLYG
# HMGR II inh = blocks class II HMG-CoA reductase of Enterococcus faecalis | purified E. faecalis HMGR, NADPH absorbance 340 nm kinetic | inhibition, % at 10 µM | 0.41% of 190,000 active;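 active = inhibition above a set limit, the median over all tested compounds plus 3 SD, cut at about 9.5% in these data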;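 also: enzyme runs in reverse so mevalonate oxidation gives rising NADPH absorbance; 0% = complete reaction with DMSO and 100% = background rate lacking mevalonate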
# Redox H2O2 prof = compounds producing H2O2 with reducing agent – biochemical, NIH compound library profiling, artefact control for MLSCN library redox annotation, primary screen. DTT-dependent redox cycling H2O2, phenol red/HRP absorbance; 100% = 100 µM peroxide control, 0% = buffer. activation, % at 10 µM. 0.03% of 200,000 active;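 active = activation of at least 50% relative to the plate's high and low controls in the primary single-dose screen; inactive = activation below 50%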;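 also: compound incubated with DTT at 0.8 mM final as the reducing agent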
# An asterisk follows results filed as active; . = no result given. Only some compounds are listed: those with a hit (about 0.74% of all), similar ones and a draw of the others.
SMILES,Furin inhibitor,p-CIP stab down,Tb hexokinase,p97 inhibitor,HMGR II inh,Redox H2O2 prof
COc1cc(C)nc(Oc2ccc(OCc3ccccc3)nn2)n1,-5,-2,4,-8,0,1
COc1ccc(C(=O)Nc2ccc3ccccc3c2)cc1OC,.,1,.,.,.,.
CCCCNC(=O)c1ccccc1NC(=O)CCSc1ccccc1,-13,-13,5,-1,15*,2
CN(C)S(=O)(=O)c1cccc(NC(=O)c2cc(=O)[nH]c(=O)[nH]2)c1,.,-9,.,.,.,.
CCC(=O)N(Cc1ccco1)c1nc(-c2ccccc2)cs1,-14,7,35,3,-1,3
CCCCn1c(=O)c2ccccc2c2ccccc2c1=O,-12,-12,-5,-3,32*,3
Cc1nc(C)c(C(=O)O)s1,-16,-3,-6,4,.,.
O=C(CSc1c[nH]c2ccccc12)N1CCCc2ccccc21,-15,-2,6,-3,-8,1
CCOc1ccc(-n2c(C)nc3cc(C(=O)NCC4CCCO4)ccc32)cc1 (stereo not drawn),.,-7,.,.,.,.
O=C(c1ccco1)N1CCN(C2CC(=O)N(c3ccccc3)C2=O)CC1 (stereo not drawn),-8,-12,-1,0,-1,0
Cc1cccc(S(=O)(=O)Nc2ccc(-c3cn4ccccc4n3)cc2)c1,-4,10,-14,3,14*,0
CCOC(=O)C(CC)Sc1nnc(COc2ccc(C)cc2)n1-c1ccccc1 (stereo not drawn),28*,5,-11,-5,-2,1
Cn1c(SCC(=O)N2CCCC2=O)nnc1-c1ccccc1F,-24,-5,-4,-3,19*,0
Cc1ccc(-n2nc(C)c3c(C)c(CCC(=O)O)c(C)nc32)cc1C,.,6,.,.,.,.
Cc1nnc(SCC(=O)N2CCCC2)n(N)c1=O,-26,8,-1,3,10*,0
COc1ccc(-c2ncncc2-c2csc(C)n2)c(O)c1OC,-23,7,-13,7,-11,0
Cn1cnnc1Sc1ccc(C(=O)OCC(=O)NC2CC2)cc1[N+](=O)[O-],2,14,-16,6,15*,0
CCc1ccccc1S(=O)(=O)Cc1ccc(C(=O)NCc2cccs2)o1,-36,-7,1,-1,9.8*,0
O=C(NCCN1CCN(c2ccccc2)CC1)c1ccc2c(c1)[nH]c(=S)n1c3ccccc3nc21,-29,-7,1,3,9.6*,0
CC(C(=O)NCc1ccccc1)N1C(=O)c2ccccc2C1=O (stereo not drawn),.,-4,.,.,.,.
CC[n+]1c(C)n(-c2ccccc2)c2ccc(C(=O)OC)cc21,-33,0,1,1,16*,0
O=C(Oc1ccccc1O)c1cccc2ccccc12,-23,-1,6,6,18*,-1
C[C@@]12C(=O)N(CC3CC3)CC(=O)N1[C@H](/C=C/c1ccccc1)[C@@H]1C(=O)N(c3ccccc3)C(=O)[C@@H]12,.,3,.,.,.,.
Cc1nnc(SCC(=O)N2CCN(S(=O)(=O)c3ccc(Cl)cc3)CC2)n(N)c1=O,-8,-15,17,5,-2,2
O=C(c1ccccc1)N1N=C(C(F)(F)F)CC1(O)c1ccc(F)cc1 (stereo not drawn),.,-12,.,.,.,.
SMILES,Furin inhibitor,p-CIP stab down,Tb hexokinase,p97 inhibitor,HMGR II inh,Redox H2O2 prof
O=C1NC(=S)S/C1=C\c1ccc(SCc2ccco2)o1,-2,-6,38,53*,13*,0
CC1(C)CC(=O)C(C=Nc2cccnc2)=C(O)C1,41*,-20,-29,-1,2,-1
COc1ccc(C(=O)N/N=C/C(C)c2ccccc2)cc1OC (stereo not drawn),-14,5,-3,16*,-7,-4
COc1ccc(CCNC(=O)CCCc2ccccc2)cc1OC,.,-3,.,.,.,.
O=[N+]([O-])c1cccc(-n2nnnc2CNCc2ccccc2)c1,-19,-12,-6,5,.,.
CCOC(=O)CC1COCCN1C(=O)c1ccc2oc(Cc3ccccc3)nc2c1 (stereo not drawn),.,-14,.,.,.,.
COc1cc(NS(=O)(=O)c2cn(C)cn2)cc(OC)c1,.,-1,.,.,.,.
CCN(CC)S(=O)(=O)c1ccc(N2CCOCC2)c(NC(=O)c2cccc3ccccc23)c1,-4,-12,-2,-1,5,1
O=C(O)c1ccc(Sc2nnnn2-c2ccccc2)c([N+](=O)[O-])c1,-2,2,-5,2,-6,5
O=C1[C@@H]2C(c3ccccc3Cl)=NO[C@@H]2C(=O)N1Cc1ccccc1,-11,-1,-1,-1,-2,3
COc1ccc(/C=N/n2c(=O)[nH]c3c([nH]c4ccc(C)cc43)c2=O)cc1CN1CCOCC1,32*,12,-18,3,-5,0
O=C(Nc1nnc(-c2ccc3c(c2)CCCC3)o1)c1c(F)cccc1F,-3,-2,1,-2,10*,0
O=C(O)c1ccccc1Nc1cccc(C(F)(F)F)c1,-7,-1,-4,15*,-2,0
Cc1cccc(C)c1OCC(=O)Nn1c(=O)[nH]c2ccccc2c1=O,-30,-10,-2,-1,11*,0
CCCc1ccc(OCC(=O)Nc2cc(S(=O)(=O)CC)ccc2O)cc1,-28,-10,1,4,10*,0
NNC(=O)CNC(c1ccccc1)c1cc(Br)ccc1NC(=O)CCN1CCOCC1 (stereo not drawn),-23,-20,-4,19*,-1,2
Cc1ccc(-n2cnc3sc(C)c(C)c3c2=O)cc1,-23,-4,2,5,13*,0
CCOc1ccc(C(C)NC(=O)c2cc(=O)[nH]c3ccccc23)cc1OCC (stereo not drawn),.,-10,.,.,.,.
C/C(=C/CCC(C)C1CCC2(C)C3CCC4C(C)(C)C(=O)CCC4(C)C3=CCC12C)C(=O)O (stereo not drawn),-29,-8,1,.,.,.
COc1ccc(CCC(=O)N(C)CC(=O)Nc2ccc(N3CCOCC3)cc2)cc1,-22,8,-3,1,9.7*,0
Cc1onc(-c2c(Cl)cccc2Cl)c1C(=O)O/N=C(\C#N)c1ccccc1,-20,-6,-4,15*,.,.
Cc1cnc(C(=O)NC(Cc2ccccc2)c2ccccc2)cn1 (stereo not drawn),.,-6,.,.,.,.
Cc1[nH]nc2c1C(CCc1ccccc1)C(C#N)=C(N)O2 (stereo not drawn),.,0,.,.,27*,.
COc1ccc(C(=O)NC2CC2)cc1OC1CCN(Cc2cc(C)cc(C)c2)CC1,.,1,.,.,.,.
CCOc1ccc(S(=O)(=O)N2CCCC2)cc1,-9,0,-4,-3,-5,0
O=C(O)CCCNc1cc(N2CCN(C(=O)c3ccco3)CC2)c2noc3c2c1C(=O)c1ccccc1-3,.,-9,.,.,.,.
